Consider 38 compounds from PubChem BioAssay (Tox21).

Where “and” joins values, the source holds several entries; their conditions need not be identical. Identical values can stand only once. Results filed as inconclusive are left out. Entries that show only a call come without a potency. A structure can be active in one record and inactive in another. Calls of active or inactive are those of the source. Calls follow the shape of the dose curve; as a rule, active = well fitted curve in the direction sought with a large enough effect in the repeat runs; inconclusive = weak or mixed curves; inactive = no such curve, though single readings can be large; an effect the other way counts as inactive or inconclusive.
Also: nearly all actives have a fitted effect of over 50% in size.
Potency is read from the fitted curve at half-maximal effect.

A short description of one experiment: qHTS RealTime-Glo MT Cell Viability Assay in HEK293 cells - 32 hour (AID 1224868). The settings on record: RealTime-Glo luminescence; series mostly up to 76.8 µM. The gist of the method: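 Nonlytic real-time viability readout: viable cells convert prosubstrate to NanoLuc substrate, giving luminescence proportional to live cell number. HEK293, 600 cells/well, compound added after 5 h, continuous culture at 37 C.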
(In general: qHTS replaces the single test concentration by a dilution series.)
Regarding `O=C(O)c1cn(-c2ccc(F)cc2)c2cc(N3CCNCC3)c(F)cc2c1=O`, the Potency entry is “inactive”.

Turning to `NC(N)=Nc1nc(CSCC/C(N)=N/S(N)(=O)=O)cs1`, the Potency result was “inactive”. For the compound `O=C(Oc1ccccc1)c1ccccc1O`, the Potency result is “inactive”.

For `CCN1CCCC1CNC(=O)c1cc(S(=O)(=O)CC)c(N)cc1OC` (stereo not given), the Potency result was “inactive”. As for `CCCCCCCCCCCCCC[P+](CCCC)(CCCC)CCCC`, the Potency is 173 nM (active) and 219 nM (active).

As to `O=C(O)c1cccc(C(=O)O)c1`, the Potency entry was “inactive”. On the same count and under the same terms, the same measure for `CC(=O)N[C@@H](CS)C(=O)O`: “inactive”. As to `c1cc(C(c2ccc(OCC3CO3)cc2)C(c2ccc(OCC3CO3)cc2)c2ccc(OCC3CO3)cc2)ccc1OCC1CO1` (stereo not given), the Potency entry is “inactive”. Same read-out and setting: in the case of `NC(N)=NC(=O)Cc1c(Cl)cccc1Cl` it was “inactive”. Still for that read-out and setting: the same measure for `CCCC(=O)c1ccccc1`: “inactive”.

Take `c1ccc2n[nH]nc2c1`: the Potency entry was “inactive”.

Turning to `CC(=O)OCCOCCOCCOC(C)=O`, the Potency result is “inactive”. The same measure, in the same setting: the same measure for `Cc1scc2c1N(C(=O)CN1CCN(C)CC1)c1ccccc1NC2=O`: “inactive”. Still for that read-out and setting: the same measure for `Oc1c(Cl)cc(Cl)c(Cl)c1Cc1c(O)c(Cl)cc(Cl)c1Cl`: 3.08 µM (active) and 5.49 µM (active). The same measure, in the same setting: in the case of `CCN(CC)C(=S)SSC(=S)N(CC)CC` it was 174 nM (active) and 89.1 nM (active) and 13.4 µM (active); in that of `NCCCCCC(=O)O`, “inactive”; in that of `CC(C)(C)c1ccc(O)c(C(C)(C)C)c1`, 38.7 µM (active). For `OCCN1CCNCC1`, the Potency is 7.9 µM (active). `CC[C@H]1CN2CCc3cc(OC)c(OC)cc3[C@@H]2C[C@@H]1C[C@H]1NCCc2cc(OC)c(OC)cc21`: the Potency was 15.5 nM (active) and 42.5 nM (active). In the case of `CCOC(=O)C(C)C(C)=O` (stereo not given), the Potency entry was “inactive”. For `CC(C)(C)c1cc(C(C)(C)C)c(O)c(C(C)(C)C)c1`, the Potency result is “inactive”. For the compound `CCC[C@H](N[C@@H](C)C(=O)N1[C@H](C(=O)O)C[C@@H]2CCCC[C@@H]21)C(=O)OCC`, the Potency entry was “inactive”.

A short description of another experiment: A CellTox Green Cytotoxicity Assay to monitor cytotoxicity in HEK293 cells - 0 hour (AID 1224869). The settings on record: CellTox Green fluorescence; series mostly up to 76.8 µM. In outline: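 Fluorescence intensity, read at 0, 8, 16, 24, 32 and 40 h of compound treatment, reflected dye binding to DNA of dead HEK293 cells; compounds (23 nL, DMSO) were added 5 h after plating cells with reagent.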
For the compound `O=C(O)c1cn(-c2ccc(F)cc2)c2cc(N3CCNCC3)c(F)cc2c1=O`, the Potency entry is “inactive”. The same measure, in the same setting: the same measure for `CCCCC(CC)COC(=O)CC(C(=O)OCC(CC)CCCC)S(=O)(=O)O` (stereo not given): “inactive”. With `NC(N)=Nc1nc(CSCC/C(N)=N/S(N)(=O)=O)cs1`, the Potency entry is “inactive”.

`O=C(Oc1ccccc1)c1ccccc1O`: the Potency entry is “inactive”. On to `CCN1CCCC1CNC(=O)c1cc(S(=O)(=O)CC)c(N)cc1OC` (stereo not given), for which the Potency entry was “inactive”. Still for that read-out and setting: in the case of `OCC(CO)N[C@H]1C[C@](O)(CO)[C@@H](O)[C@H](O)[C@H]1O` it was “inactive”; in that of `CCCCCCCCCCCCCC[P+](CCCC)(CCCC)CCCC`, “inactive”.

In the case of `O=C(O)c1cccc(C(=O)O)c1`, the Potency entry was “inactive”. Still for that read-out and setting: the same measure for `CC(=O)N[C@@H](CS)C(=O)O`: “inactive”. Consider `CC1COC(=O)O1` (stereo not given), for which the Potency result was “inactive”.

With `c1cc(C(c2ccc(OCC3CO3)cc2)C(c2ccc(OCC3CO3)cc2)c2ccc(OCC3CO3)cc2)ccc1OCC1CO1` (stereo not given), the Potency result is “inactive”.

Take `NC(N)=NC(=O)Cc1c(Cl)cccc1Cl`: the Potency entry is “inactive”. The same measure, in the same setting: the same measure for `CCCC(=O)c1ccccc1`: “inactive”. Turning to `C=C(C)C1CC=C(C)C(OC(C)=O)C1` (stereo not given), the Potency entry was “inactive”. With `CC(C)(C)NCC(O)COc1ccccc1OCC1CCCO1` (stereo not given), the Potency result is “inactive”. The same measure, in the same setting: in the case of `COC(=O)[C@H]1[C@H]2C[C@@H]3c4[nH]c5cc(OC)ccc5c4CCN3C[C@H]2C[C@@H](OC(=O)c2cc(OC)c(OC)c(OC)c2)[C@@H]1OC` it was “inactive”. The same measure, in the same setting: the same measure for `c1ccc2n[nH]nc2c1`: “inactive”. For `CC(=O)OCCOCCOCCOC(C)=O`, the Potency entry was “inactive”. Still for that read-out and setting: in the case of `COC(=O)/C=C/c1ccccc1` it was “inactive and 21.9 µM (active)”; in that of `Cc1scc2c1N(C(=O)CN1CCN(C)CC1)c1ccccc1NC2=O`, “inactive”. On to `Oc1c(Cl)cc(Cl)c(Cl)c1Cc1c(O)c(Cl)cc(Cl)c1Cl`, for which the Potency result is “inactive”.

For the compound `Nc1nc2ccccc2[nH]1`, the Potency result is “inactive”.

As for `CCN(CC)C(=S)SSC(=S)N(CC)CC`, the Potency entry was “inactive”. Same read-out and setting: in the case of `NCCCCCC(=O)O` it was “inactive”; in that of `CC(C)(C)c1ccc(O)c(C(C)(C)C)c1`, “inactive”. Turning to `CCC(C)(C)C(=O)O[C@H]1C[C@@H](C)C=C2C=C[C@H](C)[C@H](CC[C@@H]3C[C@@H](O)CC(=O)O3)[C@H]21`, the Potency result is “inactive”.

With `O=C(O)CCc1ccccc1`, the Potency entry is “inactive”.

Consider `OCCN1CCNCC1`, for which the Potency entry is “inactive”.

Consider `[Cl][In]([Cl])[Cl]`, for which the Potency result was “inactive”. The same measure, in the same setting: the same measure for `CC[C@H]1CN2CCc3cc(OC)c(OC)cc3[C@@H]2C[C@@H]1C[C@H]1NCCc2cc(OC)c(OC)cc21`: “inactive”; for `CC(C)CCOC(=O)c1ccc(N(C)C)cc1`: “inactive”. As to `Cc1cc(C2(c3cc(C)c(O)cc3C)OS(=O)(=O)c3ccccc32)c(C)cc1O`, the Potency entry was “inactive”. On the same count and under the same terms, the same measure for `CCOC(=O)C(C)C(C)=O` (stereo not given): “inactive”; for `CC(C)(C)c1cc(C(C)(C)C)c(O)c(C(C)(C)C)c1`: “inactive”; for `CCC[C@H](N[C@@H](C)C(=O)N1[C@H](C(=O)O)C[C@@H]2CCCC[C@@H]21)C(=O)OCC`: “inactive”. In the case of `CC(COc1ccccc1)N(CCCl)Cc1ccccc1` (stereo not given), the Potency result is “inactive”. Still for that read-out and setting: the same measure for `O=C1CC2(CCCC2)CC(=O)N1CCCCN1CCN(c2ncccn2)CC1`: “inactive”; for `O=c1n(CC2CO2)c(=O)n(CC2CO2)c(=O)n1CC1CO1` (stereo not given): “inactive”.
